Assay results published in PubChem BioAssay (EPA / NIEHS).
Records with an inconclusive call do not appear. Activity calls are given as the source filed them. Rule for the calls: active = hit-call score of the fitted dose curve at least 0.9, where 1 is the maximum; inconclusive = response in the unintended direction; inactive = score below 0.9.

Test: ATG_M_06_TRANS: Attagene TRANS-FACTORIAL HepG2 Assay for M06 Transcription Factor (Internal Marker) (AID 2282983);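 note: reporter transcript level by RT-PCR then capillary electrophoresis fluorescence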
Details: HepG2 Attagene TRANS M06 internal marker reporter
In short: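 Human liver HepG2 cells bearing transiently transfected chimeric NR-GAL4 reporter units were treated with chemicals for 24 h. Total RNA was reverse-transcribed, reporter sequences amplified and labelled, then quantified by capillary electrophoresis. Activity was fitted upward relative to DMSO.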

SMILES | outcome
CCc1cnc(C2=NC(C)(C(C)C)C(=O)N2)c(C(=O)O)c1 (configuration not stated) | inactive
CSc1nnc(C(C)(C)C)c(=O)n1N | inactive
S=C1NCCN1 | inactive
O=c1ccc(=O)[nH][nH]1 | inactive
COP(=O)(NC(C)=O)SC (configuration not stated) | inactive
CCOP(=S)(OCC)Oc1cc(C)nc(C(C)C)n1 | inactive
CCOP(=S)(OCC)SCCSCC | inactive
CCC(CC)Nc1c([N+](=O)[O-])cc(C)c(C)c1[N+](=O)[O-] | inactive
CNC(=O)Oc1cccc2c1OC(C)(C)O2 | inactive
CN(C)NC(=O)CCC(=O)O | inactive
Cc1cc(C2CC2)nc(Nc2ccccc2)n1 | inactive
C#CC(C)(C)NC(=O)c1cc(Cl)cc(Cl)c1 | inactive
CC(=NC#N)N(C)Cc1ccc(Cl)nc1 | inactive
CCOP(=S)(OCC)Oc1ccc([N+](=O)[O-])cc1 | inactive
CCCSP(=O)(OCC)Oc1ccc(Br)cc1Cl (configuration not stated) | inactive
FC(F)C(F)(F)OCC(Cn1cncn1)c1ccc(Cl)cc1Cl (configuration not stated) | inactive
C[Si](Cn1cncn1)(c1ccc(F)cc1)c1ccc(F)cc1 | inactive
CNc1cnn(-c2cccc(C(F)(F)F)c2)c(=O)c1Cl | inactive
CC(C)N(C(=O)SCC(Cl)=C(Cl)Cl)C(C)C | inactive
CCOP(=O)(OCC)Oc1cc(C)nc(C(C)C)n1 | inactive

Test: ATG_M_32_TRANS: Attagene TRANS-FACTORIAL HepG2 Assay for M32 Transcription Factor (Internal Marker) (AID 2282984);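 note: transcript level of a background control reporter unit measured by RT-PCR and capillary electrophoresis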
Details: HepG2 Attagene TRANS M32 internal marker reporter
In short: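 Internal background reporter in transfected HepG2: after 24 h chemical exposure, RNA reverse-transcribed, reporter cDNA amplified, fluorescently labelled and HpaI-cut, then sized by capillary electrophoresis. Gain of signal fitted against DMSO control.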

SMILES | outcome
S=C1NCCN1 | inactive
O=c1ccc(=O)[nH][nH]1 | inactive
CC(Oc1cccc(Cl)c1)C(=O)O (configuration not stated) | inactive
CSc1nc(NC(C)C)nc(NC(C)C)n1 | inactive
CCC(CC)Nc1c([N+](=O)[O-])cc(C)c(C)c1[N+](=O)[O-] | inactive
CON=C(C(=O)OC)c1ccccc1CON=C(C)c1cccc(C(F)(F)F)c1 | inactive
CNC(=O)Oc1cccc2c1OC(C)(C)O2 | inactive
CN(C)NC(=O)CCC(=O)O | inactive
Cc1cc(C2CC2)nc(Nc2ccccc2)n1 | inactive
C#CC(C)(C)NC(=O)c1cc(Cl)cc(Cl)c1 | inactive
CC(=NC#N)N(C)Cc1ccc(Cl)nc1 | inactive
O=C(O)c1cc(Oc2ccc(C(F)(F)F)cc2Cl)ccc1[N+](=O)[O-] | inactive
CCOP(=O)(SC(C)CC)N1CCSC1=O (configuration not stated) | inactive
CCCSP(=O)(OCC)Oc1ccc(Br)cc1Cl (configuration not stated) | inactive
C[Si](Cn1cncn1)(c1ccc(F)cc1)c1ccc(F)cc1 | inactive
CN(C)C(=O)Nc1cccc(C(F)(F)F)c1 | inactive
CC(C)N(C(=O)SCC(Cl)=C(Cl)Cl)C(C)C | inactive
CCNc1nc(Cl)nc(NC(C)(C)C#N)n1 | inactive
CC[C@H](C)[C@H]1O[C@]2(C=C[C@@H]1C)C[C@@H]1C[C@@H](C/C=C(\C)[C@@H](O[C@H]3C[C@H](OC)[C@@H](O[C@H]4C[C@H](OC)[C@@H](NC)[C@H](C)O4)[C@H](C)O3)[C@@H](C)/C=C/C=C3\CO[C@@H]4[C@H](O)C(C)=C[C@@H](C(=O)O1)[C@]34O)O2 | inactive
CCOP(=O)(OCC)Oc1cc(C)nc(C(C)C)n1 | inactive
CCCCOC(=O)c1ccccc1C(=O)O | inactive
CC(C1CC1)C(O)(Cn1cncn1)c1ccc(Cl)cc1 (configuration not stated) | inactive
